Rows were chosen to be rich in hits. Some 19% of all compounds tested hit in one or more screens of this group.
TDP1 cell noCPT: qHTS for Inhibitors of human tyrosyl-DNA phosphodiesterase 1 (TDP1): qHTS in cells in absence of CPT. Potency, µM (doses to about 46.2 µM), for inactives: top-dose activity change, negative = growth inhibition, usual class: inhibitors. AID 686978, 2013. actives 15% (n = 420,000). DT40 Tdp1-/- hTDP1 cells, no CPT, ATP luminescence, 48 h; further: potency means the concentration at half of the fitted maximal effect; on the % scale 0 is the no-effect control and ±100 the full control effect; nearly all actives have a fitted effect of over 55% in size
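Seeded 400 DT40-hTDP1 cells/well (vehicle DMSO, no 20 nM CPT); pinned compounds; ≥48 hr at 37 °C; CellTiter-Glo luminescence as viability measure.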
ASM inhibitor: Inhibitors of Secretory Acid Sphingomyelinase (S-ASM): qHTS; Potency, µM (titrated, usually from 57.5 µM), inactives show at the top dose activity change, negative = inhibition, usual class: inhibitors; AID 504937, 2011; placental ASM, HMU-PC fluorogenic substrate, 60 min; actives 0.006% (n = 340,000); Sphingomyelin phosphodiesterase (Homo sapiens), P17405; further: potency means the concentration at half of the fitted maximal effect
Target sequence (P17405 47-631 limits assumed): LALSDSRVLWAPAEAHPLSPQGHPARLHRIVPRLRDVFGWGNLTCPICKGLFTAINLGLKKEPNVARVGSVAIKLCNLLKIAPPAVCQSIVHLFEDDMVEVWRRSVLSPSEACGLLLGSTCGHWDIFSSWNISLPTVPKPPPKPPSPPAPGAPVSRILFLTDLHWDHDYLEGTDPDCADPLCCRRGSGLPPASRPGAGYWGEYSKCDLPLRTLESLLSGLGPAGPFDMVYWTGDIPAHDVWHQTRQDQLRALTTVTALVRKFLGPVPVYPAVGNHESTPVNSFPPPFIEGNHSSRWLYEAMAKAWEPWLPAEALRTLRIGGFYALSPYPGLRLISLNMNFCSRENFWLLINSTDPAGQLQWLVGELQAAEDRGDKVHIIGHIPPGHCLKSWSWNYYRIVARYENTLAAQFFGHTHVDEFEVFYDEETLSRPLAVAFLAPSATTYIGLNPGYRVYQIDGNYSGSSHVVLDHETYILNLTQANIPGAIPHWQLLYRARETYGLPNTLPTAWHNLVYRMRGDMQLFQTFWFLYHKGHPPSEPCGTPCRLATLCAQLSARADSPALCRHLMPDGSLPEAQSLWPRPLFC
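Fluorogenic HMU-PC substrate (9 uM final) is turned over by placental ASM in 60 min at 37 C after a 10 min compound preincubation. Reaction ended by alkaline stop (pH 10), with fluorescence read at 386/447 nm.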
TDP1 cell CPT: qHTS for Inhibitors of human tyrosyl-DNA phosphodiesterase 1 (TDP1): qHTS in cells in presence of CPT; AID 686979, 2013; actives 12% (n = 420,000); chicken DT40 Tdp1-/-;hTDP1 cells + 20 nM CPT, ATP luminescence, 48 h; Potency, µM (series often up to 46.2 µM), inactives show at the top dose activity change, negative = growth inhibition, usual class: inhibitors; further: potency means the concentration at half of the fitted maximal effect; on the % scale 0 is the no-effect control and ±100 the full control effect; nearly all actives have a fitted effect of over 55% in size
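Cell growth measured by CellTiter-Glo luminescence after a minimum 48 h, 37 C compound exposure with 20 nM CPT in Tdp1-knockout DT40 cells stably expressing hTDP1, seeded 400/well; qHTS titration format.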
IL1B secr inh: qHTS for Inhibitors of Inflammasome Signaling: IL-1-beta AlphaLISA Primary Screen. THP-1 LPS/ATP IL-1B secretion, AlphaLISA, 16 h; hits give low values. activity change, % at 57.5 µM. actives 4.7% (n = 360,000). AID 743279, 2014; in the data active means activity change below about -50%; inconclusive means mostly about -30% to -49%; further: on the % scale 0 is the no-effect control and ±100 the full control effect
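Secreted IL-1B measured by AlphaLISA bead assay after 16 h compound exposure of THP-1 cells; compounds (final up to 57.5 uM) added 1 h before LPS (250 ng/mL) and ATP (1.25 mM) stimulation; lower signal means less secretion.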
TGFb SMAD3 inh: qHTS for Inhibitors of TGF-b; HepG2 CAGA-GFP TGF-b/SMAD3 reporter, GFP fluorescence, 18 h; TGF-beta stimulated, 500 pg/mL final; Potency, µM (top dose mostly 46.1 µM), for the others: at the highest dose activity, negative = inhibition, most hits filed as inhibitors; actives 1.2% (n = 410,000); AID 588855, 2011; further: potency means the concentration at half of the fitted maximal effect; on the % scale 0 is the no-effect control and ±100 the full control effect; nearly all actives have a fitted effect of over 65% in size
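HEPG2 CAGA-GFP reporter cells (1000/well, DMEM with 1% FBS) received compounds, then recombinant TGF-beta at 500 pg/mL final for 18 hours at 37 degrees C. Per-cell GFP summed per well was normalised to unstimulated and stimulated DMSO controls before curve fitting.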
HepG2 tox: qHTS for Inhibitors of TGF-b: Cytotox Counterscreen; HepG2 CAGA-GFP viability, ATP luminescence, 18 h; AID 588856, 2011; actives 0.76% (n = 410,000); Potency, µM (highest dose often 46.1 µM), inactives show at the highest dose activity change, negative = cytotoxicity, actives largely listed as cytotoxic; further: potency means the concentration at half of the fitted maximal effect
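HepG2 CAGA-GFP cells (1000/well, DMEM with 1% FBS) received compound, then TGF-beta at 500 pg/mL final, and were incubated 18 hours at 37 degrees C. Viability was read by CellTiter-Glo luminescence. Media-only wells were set as complete cell-killing and DMSO as no toxicity.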
* hit, by the source's call; ? = inconclusive; . = no result shown. Unless noted, the call rests on the fitted dose curve; in most records, active means well fitted curve in the direction sought with a large enough effect; inconclusive means small, poorly fitted or top-dose-only effect, or another doubt; inactive means no such curve, though single readings can be large; an effect the other way counts as inactive or inconclusive.

SMILES	TDP1 cell noCPT	ASM inhibitor	TDP1 cell CPT	IL1B secr inh	TGFb SMAD3 inh	HepG2 tox
CC(Oc1ccc(Cl)cc1Cl)C(=O)N/N=C1\CCCc2ccccc21 (stereo not drawn)	26µM*	3%	?	15	?	-3%
Cc1ccccc1-c1nc(NCC2CC2)nc2ccsc12	?	.	23µM*	-1	0%	-27%
Cc1noc(NS(=O)(=O)c2ccc(NC(=O)c3oc4ccc(Cl)cc4c3C)cc2)c1C	-25%	.	-13%	18	2%	-25%
CCC(=O)c1ccc(OCC(=O)Nc2cc(S(=O)(=O)N3CCCCC3)ccc2N2CCN(CC)CC2)cc1	18µM*	8%	?	-16	-16%	-74%
CCCCNc1cc(N2CCN(C3CCCCC3)CC2)c2noc3c2c1C(=O)c1ccccc1-3	5.2µM*	.	5.2µM*	.	-5%	-30%
Cc1nn(-c2ccccc2)nc1-c1nnc(-c2ccc(C(F)(F)F)cc2)o1	-7%	0%	28%	12	-6%	3%
CCN(C(=O)COC(=O)CNC(=O)c1cccs1)c1c(N)n(Cc2ccccc2)c(=O)[nH]c1=O	23%	-1%	0%	-2	17%	1%
CCOCCCn1c(SCC(=O)Nc2ccc(C(C)C)cc2)nc2c(sc3ccccc32)c1=O	?	.	-23%	.	-22%	-6%
COc1ccc(NC(=O)c2cc(-c3ccccc3)oc2C)cc1	?	-10%	-17%	0	0%	-14%
Cc1c(NC(=S)NC(NC(=O)C(C)C)C(Cl)(Cl)Cl)c(=O)n(-c2ccccc2)n1C (stereo not drawn)	15µM*	-13%	15µM*	25	-2%	-1%
CCC1CCCCN1S(=O)(=O)c1ccc(N2CCCCS2(=O)=O)cc1 (stereo not drawn)	?	.	?	.	-21%	0%
CCOc1cc(N(CC)CC)ccc1/C=C(/C#N)c1nc2ccccc2[nH]1	10µM*	?	16µM*	?	109%	-4%
CCOC(=O)c1scc(-c2ccccc2)c1S(=O)(=O)Nc1cc(Cl)c(OC)cc1OC	15µM*	.	?	.	?	-18%
S=C(c1cn(CCOc2cccc3ccccc23)c2ccccc12)N1CCCC1	13µM*	.	10µM*	-6	-11%	-30%
CC(C)CNS(=O)(=O)c1cc(C(=O)OCC(=O)c2ccc3c(c2)OCCO3)c(Cl)cc1Cl	?	-11%	-21%	-240*	-8%	-28%
Nc1cccc(-c2cnc3ccccc3n2)c1	-21%	-4%	-22%	-4	-4%	-33%
CC1(C)CC(=O)c2cc(C(=O)Nc3ccccc3)c(=O)[nH]c2C1	?	.	-24%	.	28%	1%
CCOc1ccc(Cl)cc1-c1cc(C(=O)Nc2cc(OC)ccc2OC)[nH]n1	23µM*	.	?	9	13%	-4%
COc1ccc(S(=O)(=O)NCCc2sc(-c3cccnc3)nc2C)c(F)c1	.	.	.	.	-1%	-21%
Cc1cccc(-c2c3c(=O)n(C)c(=O)n(C)c3c3c(C)nc4ccccc4n23)c1	6.5µM*	.	?	.	16%	10%
Cc1ccc(SCC(=O)c2c(C)nc3ccccn23)cc1	10µM*	0%	21µM*	?	-21%	-24%
Cc1nc(NC(=S)Nc2ccccc2)sc1C	?	-1%	?	0	?	-18%
N#C/C(=C(/O)c1cccc(F)c1)c1nc2ccccc2s1	12µM*	-5%	21µM*	-59*	-27%	-7%
CCOC(=O)c1c(NC(=O)COc2cc(C)ccc2C(C)C)sc2c1CCCC2	-6%	.	1%	.	7%	-4%
Cc1cccc(NC(=O)c2oc3ccc(S(=O)(=O)N(C)C4CCCCC4)cc3c2C)c1C	8.2µM*	.	10µM*	.	-7%	-3%
SMILES	TDP1 cell noCPT	ASM inhibitor	TDP1 cell CPT	IL1B secr inh	TGFb SMAD3 inh	HepG2 tox
Cc1ccc(N2CC(NC(=O)c3cccs3)CC2=O)cc1 (stereo not drawn)	-16%	.	-3%	.	-2%	-3%
Cn1cnnc1SCC(=O)c1ccco1	-8%	-4%	-11%	-9	9%	-5%
CCOc1ccc(OCCOC(=O)CN(C)S(=O)(=O)c2ccc(NC(C)=O)cc2)cc1	0%	-1%	-3%	-12	-3%	3%
COc1cc2[nH]c(=O)n(CCCC(=O)N3CCN(c4cccc(C(F)(F)F)c4)CC3)c(=O)c2cc1OC	2.3µM*	.	4.6µM*	.	-1%	-1%
CCOC(=O)c1scc(-c2ccc(C)cc2)c1S(=O)(=O)Nc1ccc(F)c(F)c1	?	.	-13%	.	-8%	-1%
Cc1cc(OCC(=O)NCCc2nc3ccccc3[nH]2)cc(C)c1Cl	12µM*	.	12µM*	.	20µM*	-45%
O=C(Nc1cccc(F)c1)Nc1nnc([C@@H]2O[C@H](CO)[C@@H](O)[C@H]2O)s1	-8%	.	-13%	29	-2%	1%
CC(C)S(=O)(=O)c1csc(C(=O)NN)c1Cl	-8%	-4%	2%	1	13%	-3%
Cc1ccc2[nH]c(=O)c(C3C(C#N)=C(N)Oc4c3ccc3cccnc43)cc2c1 (stereo not drawn)	21µM*	0%	21µM*	?	10µM*	-110%
COc1ccc(CNC(=O)CCS(=O)(=O)c2ccc3c(c2)CCN3C(C)=O)cc1	-3%	-2%	-29%	15	-18%	4%
COc1ccc(-n2nc(C(=O)NCCc3ccc(Cl)cc3)c3c4ccccc4n(C)c3c2=O)cc1	10µM*	.	8.2µM*	.	-5%	-9%
COc1cccc(N2CCN(C(=O)CCCCCNc3nc(=S)[nH]c4ccccc34)CC2)c1	9.2µM*	-3%	4.6µM*	-175*	?	-1%
CCCNC(C)(C)COC(=O)c1ccccc1	-3%	-4%	8%	15	4%	3%

Screening data (PubChem)
